Measurements published in PubChem BioAssay AID602257 (NMMLSC, 2012).
Potency and affinity values are given separately. The source made the active and inactive calls. Where a call stands in place of a potency, no number is given. No rule for the calls is given here.

Assay: yeast V-ATPase proton pumping modulator potency, dose response, S. cerevisiae, pHLuorin, powder set 1 (AID 602257)

SMILES | outcome
Cc1cc(C(=O)N2CCN(c3nc4ccc(F)cc4s3)CC2)no1 | inactive
O=C(c1ccc([N+](=O)[O-])o1)N1CCN(c2nccs2)CC1 | inactive
O=C(c1ccc([N+](=O)[O-])o1)N1CCN(c2nc3ccc(F)cc3s2)CC1 | inactive
CS(=O)(=O)c1cccc2sc(N3CCN(C(=O)c4ccc([N+](=O)[O-])o4)CC3)nc12 | inactive
O=C(c1ccno1)N1CCN(c2nc3ccc(F)cc3s2)CC1 | inactive
COc1ccc2nc(N3CCN(C(=O)c4ccc([N+](=O)[O-])o4)CC3)sc2c1 | inactive
Cc1cc(C(=O)N2CCN(c3nc4ccc(F)cc4s3)CC2)on1 | inactive
O=C(c1ccc(Br)s1)N1CCN(c2nc3ccc(F)cc3s2)CC1 | inactive
O=C(c1nc2ccccc2s1)N1CCN(c2nc3ccc(F)cc3s2)CC1 | inactive
O=C(c1cccs1)N1CCN(c2nc3ccc(F)cc3s2)CC1 | inactive
CS(=O)(=O)c1ccc2nc(N3CCN(C(=O)c4ccc([N+](=O)[O-])o4)CC3)sc2c1 | inactive
Cc1cc(C(=O)N2CCN(c3nc4ccc(F)cc4s3)CC2)nn1C | inactive
O=C(C1CC1)N1CCN(c2nc3ccc(F)cc3s2)CC1 | inactive
O=C(c1cnccn1)N1CCN(c2nc3ccc(F)cc3s2)CC1 | inactive
O=C(c1ccc([N+](=O)[O-])o1)N1CCN(c2ccccn2)CC1 | inactive
CC(C)(C)C(=O)N1CCN(c2nc3ccc(F)cc3s2)CC1 | inactive
Cc1cc(C(=O)N2CCN(c3nc4ccc(F)cc4s3)CC2)n(C)n1 | inactive
O=C(c1ccco1)N1CCN(c2nc3ccc(F)cc3s2)CC1 | inactive
O=C(c1ccc(Cl)s1)N1CCN(c2nc3ccc(F)cc3s2)CC1 | inactive
O=C(C1CCCCC1)N1CCN(c2nc3ccc(F)cc3s2)CC1 | inactive
